Experimental data published in the supplement of paper PMC6555819.

Key:
Assay in all cases: PBM binding z-score (relative to random genomic background probes); higher = stronger binding; sequences stand for … in GC…GCGATTGACAGCGTAGAATGAAGG
[1] = test system: FXR:RXRa (NR concentration 270 nM, RXRa partner concentration 90 nM)
Summary of the method: (§1)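 Probes were double-stranded and carried 34-nt variable regions with direct-repeat seeds, single-nucleotide variants, half-site ablations and random human genomic background sequences, printed on custom Agilent 4×180K protein-binding microarrays. Arrays were incubated 1 h with ligand-free nuclear receptor dimers in PBS pH 7.4, 2% milk, 0.02% Triton X-100, 1 mM DTT, 0.2 mg/mL BSA and 0.4 mg/ml salmon testes DNA. Antibodies against each partner (one per run) detected binding, and scanned fluorescence was regression-normalized. Binding z-scores use the random background probes as reference.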

[2] = test system: LXRa:RXRa (NR concentration 270 nM, RXRa partner concentration 90 nM)
Summary of the method: as §1

[3] = test system: LXRa homodimer (NR concentration 270 nM)
Summary of the method: as §1

[4] = test system: LXRb:RXRa (NR concentration 270 nM, RXRa partner concentration 90 nM)
Summary of the method: as §1

[5] = test system: LXRb homodimer (NR concentration 270 nM)
Summary of the method: as §1

[6] = test system: PPARa:RXRa (NR concentration 270 nM, RXRa partner concentration 90 nM)
Summary of the method: as §1

[7] = test system: PPARg:RXRa (NR concentration 180 nM, RXRa partner concentration 90 nM)
Summary of the method: as §1

[8] = test system: PPARg:RXRa 270nM:90nM, anti-RXR (NR concentration 270 nM, RXRa partner concentration 90 nM)
Summary of the method: as §1

[9] = test system: PPARg:RXRa 30nM:10nM, anti-RXR (NR concentration 30 nM, RXRa partner concentration 10 nM)
Summary of the method: as §1

[10] = test system: PPARg:RXRa 90nM:30nM, anti-RXR (NR concentration 90 nM, RXRa partner concentration 30 nM)
Summary of the method: as §1

Sequence	PBM binding z-score [1]	PBM binding z-score [2]	PBM binding z-score [3]	PBM binding z-score [4]	PBM binding z-score [5]	PBM binding z-score [6]	PBM binding z-score [7]	PBM binding z-score [8]	PBM binding z-score [9]	PBM binding z-score [10]
ACTATTAGGTGAGACGAGGGCAACCGATAGGTTG	1.3	0.503	0.00247	0.202	-0.293	1.5	1.44	1.19	0.65	0.864
CGAACTAGGTCATTGACAGGACAGTGAGTAGTAA	4.28	3.06	0.194	1.92	-0.291	4.8	7.21	6.03	3.7	5.57
AGAATGAGGTTATTAAGATCAGGCAATTGCGGTC	1.46	1.36	0.308	1.11	-0.00931	2.58	1.42	1.73	0.485	1.18
CGAACTCGGTCATTGACAGGACAGTGAATAGTAA	1.78	1.2	0.283	0.401	-0.271	1.07	0.725	0.451	-0.134	0.0163
CGAACGAGGGCATGAGTTGGTAGCAAATGCCGAT	0.159	0.0461	-0.707	-0.2	-1.32	1.06	0.849	0.827	0.00769	0.471
CCGACTGGGGCATAAGGGTACCATAAGCCAGCCC	-0.549	-0.376	-0.527	-0.624	-1.67	0.305	1.3	1.35	-0.296	1.18
GCAGACTGGTGAAACGCAGGTAACTCAGGGTGGC	-0.987	-0.932	-0.841	-1.19	-1.45	-1.12	-0.00355	-0.98	-0.852	-1.12
ATCTCAAGGTAAAAGTTCAGTGAATCCCGAGGAT	1.18	1.66	1.12	0.879	0.539	3.08	3.54	4.49	2.83	4.24
AGAATGAGGTTAAGATCGGGGAAACAGAATACAT	2.13	4.69	-0.244	2.3	0.08	3.65	2.06	2.53	0.954	1.75
CCTAGTTCGTCAGGAGGTCACACACCGGATATGA	3.66	4.1	2.37	3.64	1.22	4.28	2.29	3.03	1.04	2.19
ATTTCTAGGTAACCAAGTTCAGTGAATGCCGAAC	0.465	0.956	1.1	0.544	0.68	2.16	1.8	1.8	0.773	1.38
CTCGAAAGGTCGTGCTCAGGTGAGTGTACCAAAC	5.56	4.02	0.294	3.22	0.22	4.73	2.35	4.01	1.05	2.56
CGAACTAGGTCAAGGACAGTTAATCTCCGCACGC	3.29	2.36	0.153	1.58	-0.0529	4.46	7.29	6.38	3.78	5.73
TAGCCTAGGTCATGGGTCAGTATACCACGCGAAC	5.1	4	0.898	3.62	0.339	4.77	6.78	5.95	3.9	6.14
ATATGTAGGTTAGCGGGTCATTCAGTTTGCGCAT	2.01	2.27	0.947	2.45	0.826	4.33	6.81	5.6	3.1	5.16
GCTGCTAGGTCAACTCATGGTCAGCTAAAGCTCG	4.3	2.9	0.227	2.29	0.577	3.73	2.73	3.12	0.277	1.79
ATCTTTAGGTAAAGATAGTTCAGTGAATGCAAAT	0.178	4.41	0.491	0.995	0.495	0.508	0.63	0.465	0.338	0.506
GCTATTAGTTGAAAGGGCAACCGCATGATTCTCG	0.581	0.701	0.377	0.909	-0.00487	2.31	2.89	4.29	2.56	4.39
CGAACTAGGTCAGACCAGGACAGTGAAGGATGAT	1.62	1.04	-0.304	0.246	-0.517	3.36	6.07	5.08	2.19	3.95
CATACTAGGTCACCGGAAGGTCAAAGTCCGCATG	5.94	6.26	5.63	5.54	2.08	5.71	8.32	7.18	4.5	6.47
ATCGAAAGGTCGACGAGGTCAGTATACACCGTTT	5.54	5.03	1.52	4.61	0.78	5.04	3.64	4.13	1.28	2.65
AGAACGAGGGCAATGAGGTGATAGCACGGGTGGC	0.341	0.494	-0.43	-0.215	-0.118	1.72	1.75	1.46	-0.142	0.347
AGTGAAAGTTCACTAGGTAACGTAAGATTCAGCT	4.44	5.02	3.08	2.88	0.454	4.5	6.12	6.07	3.52	5.3
TCTTGTAGATCAACAGGAGGTTATGAAAGATCGA	0.335	1.2	0.215	0.914	-0.0997	1.2	0.228	1.25	2.43	1.78

Sequence	PBM binding z-score [1]	PBM binding z-score [2]	PBM binding z-score [3]	PBM binding z-score [4]	PBM binding z-score [5]	PBM binding z-score [6]	PBM binding z-score [7]	PBM binding z-score [8]	PBM binding z-score [9]	PBM binding z-score [10]
GCAGACAGGTGAAACGCAGGTAAGTCAGGGTGGC	-0.334	-0.134	-0.679	-0.502	-0.938	0.476	0.369	-0.16	-0.946	-0.534
CAAACCAGGTCACCGGAAGGTCAAAGTCCGCATG	7.26	6.79	5.52	6.01	1.71	6.08	7.88	6.92	4.07	6.45
ATATGTAGGTTATCGGGTCATTTAGTTTGCGCAT	3.57	3.18	2.41	3.28	1.19	4.9	7.59	6.1	3.69	5.91
TTTAGCAGGCCAGAGGGTCACTCAAGAGGTACGG	0.67	0.761	-0.56	1.09	-0.78	2.32	2.08	2.99	1.1	2.42
CCTACTGAGCCATCAGGTCATTGATATCAACGTT	1.58	1.47	2.08	2.26	0.649	1.79	0.302	0.843	0.137	0.472
ATCTCTAGGGAAAGATAGTTCAGTGAATGCAAAT	-0.0344	0.192	0.0693	0.157	0.479	0.0958	0.337	0.214	0.232	0.358
TCGAGTAGGTTACCTATGGGGCATTCAGCTTTCT	0.0442	1.74	-0.775	0.927	-1.31	1.24	0.475	1.01	1.17	1.17
CCTTACGGGTCAACGTTATAGCACGGGTGGTACG	4.79	3.47	-0.0163	2.99	-0.125	4.99	4.45	4.48	1.52	3.43
AGTCAAAGTTCACTAGGTAACGTAAGATTCAGCT	5.37	5.1	3.04	3.17	1.11	5.11	7.61	6.5	3.74	6.12
ACTATAAGTTGACTTAGGGCAACCGATACGACGC	0.483	0.919	0.287	0.215	0.348	0.427	1.23	0.205	0.44	0.54
GCTTGCAGATCAAGGTTAAGAAAGACTAAGCTAA	-0.109	0.424	-0.386	0.358	-0.936	1.25	0.0724	0.872	0.0105	0.351
ACTATTAGTTGAGACGAGGGCAAGCGATAGGTTG	0.338	-0.125	-0.12	-0.138	-0.0702	0.257	0.699	0.134	0.381	0.467
TCATATAGGTAATACAGGTGAAACTCGGCATCTA	1.07	1.41	0.63	1.14	0.362	2.28	1.85	2.56	3.88	3.33
TCATATAGGTAATACAGGTGGAAGTCGGCATCTA	1.45	1.49	0.307	0.555	0.553	1.31	1.07	2.33	3.98	3.14
TCTCGGAGGACACGAAGGTCAGATCTTTCCAGAG	1.76	1.41	1.09	1.64	-0.544	1.98	0.475	1.77	2.61	2
CGGACGAGGGCATGAGTTGATAGCAAATGCCGAT	0.265	0.0809	-0.262	-0.154	-0.96	1.01	0.992	0.682	-0.202	0.196
CGTCCAAGGTCAGAGAGGTCCGTGAATGCCGAGT	4.9	3.08	-0.0652	1.98	-0.373	3.88	1.83	2.4	-0.0552	1.08
TTACCAAGGTGAAAGGTCGTTGGTGCACGCCTTG	4.28	3.47	0.325	2.87	-0.67	5.54	8.98	8.05	6.8	8.19
TTACCAAGGTGCAAGGTCGTTGATGCACGCCTTG	0.786	1.16	0.129	0.668	-0.474	2.06	2.28	3.87	1.91	3.42
CCTAGTTGGTCAACGTCACACACGCTATAGGTAC	0.458	0.525	0.431	0.877	0.581	0.58	1.25	0.719	0.299	0.407
CGTCCAAGGTCAGCAGGTCAGTAAAAGCGACGTG	5.97	4.07	0.614	3.22	-0.235	4.9	3.97	4.43	1.37	2.87
AGAATGAGGTTATTAAGTTCAGGGAATTGCGGTC	2.41	3.29	2.12	1.95	0.228	3.11	1.55	2.1	0.695	1.08
TATTGTAGATCAATAGAGGTTAAGAAAGTGCGCT	0.833	3.7	0.984	1.79	0.902	1.97	0.757	0.86	0.535	0.718
CGACAAAGTTCAAGGTAACGTAACAGAAAGCAGC	5.84	5.54	1.97	3.29	0.658	4.63	3.59	4.67	1.47	3.46
